Results on 6 molecules are retold here after PubChem BioAssay (NCI).

Assay [1] is described as follows: NCI Yeast Anticancer Drug Screen. Data for the rad50 strain (AID 155).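 Also: 0% = growth of vehicle-only cultures of the same strain.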 Conditions: S. cerevisiae rad50 strain growth inhibition, active compounds read high. The procedure, abridged: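 Yeast carrying a defined DNA repair defect were exposed to test compounds, and growth was compared with vehicle-treated controls to give percent inhibition.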
Assay [2] is described as follows: NCI Yeast Anticancer Drug Screen. Data for the mec2-1 strain (AID 157). Conditions: S. cerevisiae mec2-1 strain, active compounds read high. An outline of the steps:
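Each compound was tested on mec2-1 yeast, a strain altered in DNA damage repair or cell cycle control. Growth inhibition is reported relative to vehicle.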

The nature of assay [3]: NCI Yeast Anticancer Drug Screen. Data for the sgs1 mgt1 strain (AID 161).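 Also: 0% = growth of cultures given vehicle only.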 Conditions: S. cerevisiae sgs1 mgt1 strain, active compounds read high. The procedure, abridged: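 Inhibition of yeast growth, normalised to vehicle-treated controls, is reported for a strain bearing genetic alterations in DNA damage repair.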
A short description of assay [4]: NCI Yeast Anticancer Drug Screen. Data for the cln2 rad14 strain (AID 165).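 Also: 0% = growth equal to vehicle treated cultures.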 Conditions: S. cerevisiae cln2 rad14 strain, active compounds read high. The procedure, abridged: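 Test compounds were added to cln2 rad14 yeast cultures; inhibition of growth was then determined by comparison with vehicle treatment.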
The nature of assay [5]: NCI Yeast Anticancer Drug Screen. Data for the bub3 strain (AID 167). Conditions: S. cerevisiae bub3 mutant strain, active compounds read high. The procedure, abridged:
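Compounds were applied to a genetically altered yeast strain carrying a cell-cycle control defect. Growth inhibition was scored against vehicle-treated controls.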

Assay [6] is described as follows: NCI Yeast Anticancer Drug Screen. Data for the mlh1 rad18 strain (AID 175). Conditions: S. cerevisiae mlh1 rad18 strain growth inhibition, active compounds read high. The procedure, abridged: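 Inhibition values reflect reduced growth of mutant yeast versus vehicle-treated controls following compound exposure; the mutations affect DNA damage repair.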
The mark [7] stands for this setting: at 5.0 µM (retest, dose inferred, filed as 0.5).
Setting [8] is: at 50.0 µM (retest, dose inferred, filed as 5.0).

Structures are written as SMILES. About 79,000 compounds went through this panel and 15% of them were active in at least one assay; those are over-represented in the sample as a whole. A number with no mark means an inactive call. The source made the active and inactive calls. Rule as the data show it: active = growth inhibition above about 70%; inactive = the rest.

`N#Cc1ccc(Cl)cc1[N+](=O)[O-]`: the growth inhibition in assay [1] (setting [7]) was 31%; in assay [1] (setting [8]) it was 97% (active); in assay [1] (at 50.0 µM), 90.3% (active); in assay [2] (setting [7]), 15%; in assay [2] (setting [8]) it was 98% (active); in assay [2] (at 50.0 µM) it was 92% (active). Further, the growth inhibition is 36% in assay [3] (setting [7]); 96% (active) in assay [3] (setting [8]); 90.8% (active) in assay [3] (at 50.0 µM); 38% in assay [4] (setting [7]); 96% (active) in assay [4] (setting [8]); 91% (active) in assay [4] (at 50.0 µM). In addition, the growth inhibition is 52% in assay [5] (setting [7]); 97% (active) in assay [5] (setting [8]); 90.2% (active) in assay [5] (at 50.0 µM); 42% in assay [6] (setting [7]); 96% (active) in assay [6] (setting [8]); 90.4% (active) in assay [6] (at 50.0 µM).

For `O=C1OS(=O)(=O)c2cc3c(cc21)C1C(C2C3C3(Cl)C(Cl)=C(Cl)C2(Cl)C3(Cl)Cl)C2(Cl)C(Cl)=C(Cl)C1(Cl)C2(Cl)Cl` (stereo not drawn), the growth inhibition in assay [1] (setting [7]) was -18%; in assay [1] (setting [8]) it was 58%; in assay [1] (at 50.0 µM), 83.9% (active); in assay [2] (setting [7]) it was 48%; in assay [2] (setting [8]), 72% (active); in assay [2] (at 50.0 µM) it was 71.8% (active). The growth inhibition in assay [3] (setting [7]) is 55%; in assay [3] (setting [8]) it was 80% (active); in assay [3] (at 50.0 µM) it was 86.6% (active); in assay [4] (setting [7]) it was 8%; in assay [4] (setting [8]) it was 77% (active); in assay [4] (at 50.0 µM) it was 60.9%. The growth inhibition in assay [5] (setting [7]) is 3%; in assay [5] (setting [8]), 81% (active); in assay [5] (at 50.0 µM), 74% (active); in assay [6] (setting [7]) it was 63%; in assay [6] (setting [8]) it was 91% (active); in assay [6] (at 50.0 µM), 73.8% (active).

As to `Cc1ccc(N2CCN(c3c(N)cncc3Br)CC2)cc1`, the growth inhibition in assay [1] (setting [7]) was -4%; in assay [1] (setting [8]) it was -4%; in assay [1] (at 50.0 µM), 94% (active); in assay [2] (setting [7]), 6%; in assay [2] (setting [8]), 14%; in assay [2] (at 50.0 µM) it was 97.3% (active). Further, the growth inhibition in assay [3] (setting [7]) was 0%; in assay [3] (setting [8]), 18%; in assay [3] (at 50.0 µM), 92.8% (active); in assay [4] (setting [7]) it was 0%; in assay [4] (setting [8]), -15%; in assay [4] (at 50.0 µM) it was 46.5%. The growth inhibition in assay [5] (setting [7]) is 19%; in assay [5] (setting [8]) it was 71% (active); in assay [5] (at 50.0 µM), 96% (active); in assay [6] (setting [7]), -4%; in assay [6] (setting [8]), -1%; in assay [6] (at 50.0 µM) it was 90.8% (active).

Turning to `CCOC(=O)C(=NNc1ccccc1)C(=O)OCC`, the growth inhibition in assay [1] (setting [7]) was 2%; in assay [1] (setting [8]), 50%; in assay [1] (at 50.0 µM), 42.4%; in assay [2] (setting [7]), -3%; in assay [2] (setting [8]), 2%; in assay [2] (at 50.0 µM), 33.2%. Further, the growth inhibition in assay [3] (setting [7]) was -4%; in assay [3] (setting [8]), 16%; in assay [3] (at 50.0 µM) it was 42.5%; in assay [4] (setting [7]) it was -1%; in assay [4] (setting [8]), 4%; in assay [4] (at 50.0 µM) it was -14.6%. Besides, the growth inhibition in assay [5] (setting [7]) is -1%; in assay [5] (setting [8]) it was 27%; in assay [5] (at 50.0 µM), 46.9%; in assay [6] (setting [7]) it was 1%; in assay [6] (setting [8]) it was 25%; in assay [6] (at 50.0 µM), 62.9%.

Take `Cc1c(O)c2c(c(O)c1Br)C(=O)C=CC2=O`: the growth inhibition in assay [1] (setting [7]) is 88% (active); in assay [1] (setting [8]), 96% (active); in assay [1] (at 50.0 µM) it was 70.8% (active); in assay [2] (setting [7]), 93% (active); in assay [2] (setting [8]), 98% (active); in assay [2] (at 50.0 µM), 90.5% (active). Besides, the growth inhibition is 74% (active) in assay [3] (setting [7]); 98% (active) in assay [3] (setting [8]); 90.5% (active) in assay [3] (at 50.0 µM); 49% in assay [4] (setting [7]); 97% (active) in assay [4] (setting [8]); 87.3% (active) in assay [4] (at 50.0 µM). For the same molecule, the growth inhibition in assay [5] (setting [7]) is 98% (active); in assay [5] (setting [8]), 98% (active); in assay [5] (at 50.0 µM) it was 89.1% (active); in assay [6] (setting [7]), 96% (active); in assay [6] (setting [8]), 97% (active); in assay [6] (at 50.0 µM) it was 90.8% (active).

Regarding `O=C([O-])c1ccccc1[I+]c1ccc(C2CCCCC2)cc1`, the growth inhibition was 3% in assay [1] (setting [7]); 45% in assay [1] (setting [8]); 85.2% (active) in assay [1] (at 50.0 µM); 2% in assay [2] (setting [7]); 67% in assay [2] (setting [8]); 79.6% (active) in assay [2] (at 50.0 µM). For the same molecule, the growth inhibition in assay [3] (setting [7]) is 22%; in assay [3] (setting [8]), 50%; in assay [3] (at 50.0 µM) it was 89.8% (active); in assay [4] (setting [7]), 3%; in assay [4] (setting [8]), 47%; in assay [4] (at 50.0 µM), 73.2% (active). Further, the growth inhibition in assay [5] (setting [7]) is 0%; in assay [5] (setting [8]), 45%; in assay [5] (at 50.0 µM), 71.8% (active); in assay [6] (setting [7]), 32%; in assay [6] (setting [8]) it was 85% (active); in assay [6] (at 50.0 µM) it was 89.9% (active).
